Shown are actives, neighbours in structure and some others; about 9.2% of the full set was active somewhere.
NPC1 promoter act: NPC1 promoter activation | Huh7 NPC1 promoter luciferase reporter, 24 h | Potency, µM (doses to about 9.22 µM), actives largely listed as activators | 320,000 compounds, 2.4% hits | AID 485313; also: nearly all actives have a fitted effect of over 60% in size
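Huh7 cells stably carrying NPC1 promoter–luciferase, plated in Opti-MEM with 10% FBS for 2 h, were exposed to compound in DMSO for 24 h at 37 °C; luciferase reagent was added for 10 min and luminescence read.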
FLuc modulator: inhibits or activates purified firefly luciferase, miR-21 counter-screen | 360,000 compounds, 6.9% hits | P08659 | purified FLuc, Km substrates, luminescence inhibition | AID 588342 | Potency, µM (highest dose often 57.5 µM), usual class: inhibitors; also: nearly all actives have a fitted effect of over 55% in size
Target sequence (P08659 whole entry, looked up): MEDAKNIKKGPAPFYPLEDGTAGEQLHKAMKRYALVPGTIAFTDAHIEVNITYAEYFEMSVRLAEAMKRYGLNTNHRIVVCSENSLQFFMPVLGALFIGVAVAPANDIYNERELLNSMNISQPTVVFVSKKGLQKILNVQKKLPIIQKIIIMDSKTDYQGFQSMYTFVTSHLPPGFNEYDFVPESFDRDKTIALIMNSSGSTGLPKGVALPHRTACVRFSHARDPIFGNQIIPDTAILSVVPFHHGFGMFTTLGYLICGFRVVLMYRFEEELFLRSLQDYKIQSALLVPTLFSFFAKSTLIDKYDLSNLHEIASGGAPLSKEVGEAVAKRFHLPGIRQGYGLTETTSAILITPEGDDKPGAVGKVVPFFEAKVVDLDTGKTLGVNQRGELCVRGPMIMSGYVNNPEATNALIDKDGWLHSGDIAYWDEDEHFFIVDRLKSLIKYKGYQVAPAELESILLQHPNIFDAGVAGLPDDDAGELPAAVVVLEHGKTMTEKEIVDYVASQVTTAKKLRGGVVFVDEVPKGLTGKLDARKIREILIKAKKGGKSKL
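Purified P. pyralis luciferase (10nM final) with 10uM D-luciferin and 10uM ATP (Km levels) in 50mM Tris acetate pH 7.5, 10mM Mg acetate, 0.01% Tween-20, 0.05% BSA; qHTS 6-point titration, ~60 µM downward; luminescence read.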
ELG1 genotoxic: inducers of genotoxicity in HEK293T ELG1-luciferase cells. 330,000 compounds, 1.3% hits. HEK293T ELG1-luciferase reporter, luminescence, 16 h. Potency, µM (doses to about 46 µM), actives largely listed as activators; also: nearly all actives have a fitted effect of over 60% in size
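Genotoxicity was scored as increased ELG1-luciferase reporter signal, measured by ONE-Glo luminescence (30 min, room temperature). Compound or vehicle exposure of the HEK293T reporter cells lasted 16 hr at 37°C.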
SMN2 splice up: SMN2 splice variant enhancement | Potency, µM (titrated, usually from 46.1 µM), most hits filed as activators | HEK293 SMN2-luciferase splicing reporter, luminescence, 30-36 h | 210,000 compounds, 2.8% hits; also: nearly all actives have a fitted effect of over 55% in size
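HEK293 cells carry an SMN2 […]–luciferase reporter in which exon 7 inclusion puts luciferase in frame. Cells were plated 10-12 h before compound addition, then incubated 30-36 h at 37C. ONE-Glo luminescence was read; sodium butyrate at 4.5 mM final served as control.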
Rab9 promoter act: Rab9 promoter activation; Huh7 Rab9 promoter-luciferase reporter, luminescence, 24 h; Potency, µM (series often up to 9.22 µM), hits mostly activators; 320,000 compounds, 2.8% hits; also: nearly all actives have a fitted effect of over 60% in size
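Luciferase signal after 10 min detection reagent at ambient indicates Rab9 promoter upregulation; stably transfected Huh7 cells were treated 24 h with compound in DMSO at 37 °C, 5% CO2.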
ELG1 DNA repair: blocks ELG1-dependent DNA repair in HEK293T cells | HEK293T ELG1-luciferase reporter, luminescence, 16 h; DNA damage induced by 5-fluorouridine | Potency, µM (doses to about 46.1 µM), actives largely listed as inhibitors | 330,000 compounds, 2.3% hits | AID 504467; also: nearly all actives have a fitted effect of over 55% in size
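DMSO vehicle served as the neutral condition. Each well held 2,000 cells given 5-fluorouridine plus compound; after 16 hr at 37 °C/5% CO2, ONE-Glo was added and luciferase measured 30 min later.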
Large screens that a line does not name were inactive. Calls follow the shape of the dose curve; as a rule, active = well fitted curve in the direction sought with a large enough effect; inconclusive = small, poorly fitted or top-dose-only effect, or another doubt; inactive = no such curve, though single readings can be large; an effect the other way counts as inactive or inconclusive.

COC(=O)c1sc(-c2ccccc2)cc1NC(=O)c1cccc(F)c1	none (no result: NPC1 promoter act, ELG1 genotoxic, Rab9 promoter act, ELG1 DNA repair)
COc1ccc(NC(=O)c2ccc(Cl)nc2)cc1S(=O)(=O)N1CCCCC1	ELG1 DNA repair 23µM
CNc1ncc(C(=O)c2ccc(Br)cc2)s1	NPC1 promoter act 2.82µM, FLuc modulator 12µM, ELG1 genotoxic inconclusive, SMN2 splice up 15.8µM, Rab9 promoter act 2µM, ELG1 DNA repair inconclusive
CCOCCCNC(=O)/C(C#N)=C/c1ccc(-c2ccc(S(=O)(=O)N3CCOCC3)cc2)o1	ELG1 DNA repair inconclusive
COc1ccc(NC(=O)N2CC3(CCN(C(=O)c4cc(C(F)(F)F)cc(C(F)(F)F)c4)CC3)C2)cc1	none (no result: NPC1 promoter act, FLuc modulator, ELG1 genotoxic, Rab9 promoter act, ELG1 DNA repair)
CCCc1cc(C(=O)Nc2ccc(C(C)=O)cc2)no1	FLuc modulator inconclusive, ELG1 genotoxic inconclusive, ELG1 DNA repair inconclusive
Cc1ccc(-c2noc(C3CCCN(C(=O)c4ccccc4Br)C3)n2)cc1 (stereo not given)	FLuc modulator inconclusive, ELG1 DNA repair inconclusive (no result: SMN2 splice up)
COC(=O)c1c(-c2ccccc2)csc1N1C(=O)Nc2ccccc2N1O	NPC1 promoter act inconclusive, FLuc modulator 4.8µM, ELG1 genotoxic inconclusive, SMN2 splice up inconclusive, Rab9 promoter act 2.8µM, ELG1 DNA repair inconclusive
COc1cc(OC)cc(N2C(=O)N(Cc3ccc(C(C)(C)C)cc3)c3ccccc3S2(=O)=O)c1	none (no result: NPC1 promoter act, ELG1 genotoxic, SMN2 splice up, Rab9 promoter act, ELG1 DNA repair)
CC(C)(C)c1ccc(C(=O)c2c[nH]c(C(=O)NCCCn3ccnc3)c2)cc1	FLuc modulator 19µM, ELG1 DNA repair inconclusive
Nc1ccc(Cc2nc3cc4ccccc4cc3[nH]2)cc1	NPC1 promoter act inconclusive, FLuc modulator 19µM, SMN2 splice up 13µM, Rab9 promoter act inconclusive, ELG1 DNA repair inconclusive
O=C(Nc1cnn(Cc2ccc(Cl)cc2)c1)c1ccc([N+](=O)[O-])cc1	ELG1 DNA repair 21µM
O=C(Nc1ccccc1)N1CC[C@@]2(CCCN(C(=O)c3ccncc3)C2)C1	none (no result: NPC1 promoter act, FLuc modulator, ELG1 genotoxic, Rab9 promoter act, ELG1 DNA repair)
O=C(COc1cccc(Br)c1)Nc1ccc(Cl)c(S(=O)(=O)N2CCOCC2)c1	ELG1 DNA repair 23µM (no result: NPC1 promoter act, FLuc modulator, SMN2 splice up, Rab9 promoter act)
CCOC(=O)c1cc(-c2ccc(OC)cc2)n(CCC(=O)Nc2cccc(C(C)=O)c2)c1C	none (no result: NPC1 promoter act, ELG1 genotoxic, SMN2 splice up, Rab9 promoter act, ELG1 DNA repair)
Cc1ccc(N(CC(=O)N2CCN(c3ccc(F)cc3)CC2)S(=O)(=O)c2c(C)noc2C)cc1	none
CCOC(=O)/C=C(\C)N1N=C(c2ccccc2)CC1c1ccccc1 (stereo not given)	FLuc modulator 17µM, SMN2 splice up inconclusive, Rab9 promoter act inconclusive, ELG1 DNA repair inconclusive
Oc1ccc(-c2nccc(-c3cccs3)n2)cc1	NPC1 promoter act inconclusive, FLuc modulator 8.5µM, ELG1 genotoxic inconclusive, SMN2 splice up inconclusive, ELG1 DNA repair inconclusive
CCOC(=O)Cc1csc(NC(=S)NC(=O)c2ccc(C)cc2)n1	FLuc modulator 12µM, ELG1 DNA repair inconclusive (no result: SMN2 splice up)
CC(C)(C)c1ccc(C(=O)c2c[nH]c(C(=O)NCc3cccnc3)c2)cc1	FLuc modulator 7.6µM
O=C(c1cnc(N2CCN(c3ccccn3)CC2)c2ccccc12)N1CCN(c2cccc(Cl)c2)CC1	ELG1 DNA repair 4.6µM
O=S(=O)(Nc1ccc(-c2ccc(N3CCOCC3)nn2)cc1)c1ccc(Cl)c(Cl)c1	FLuc modulator 24µM (no result: SMN2 splice up)
O=C(CCC1N=C2c3ccccc3N=C(SCc3ccccc3F)N2C1=O)NCc1ccccc1 (stereo not given)	none (no result: NPC1 promoter act, ELG1 genotoxic, SMN2 splice up, Rab9 promoter act, ELG1 DNA repair)
O=C(Nc1ccc(F)cc1)N1CCOCC1	SMN2 splice up inconclusive
CCOc1cc(N2CCOCC2)c(OCC)cc1NC(=O)[C@H](C)N1C(=O)C2CC=CCC2C1=O (stereo not given in full)	none
CCCCCC(=O)Nc1cccc(C2=NOC3(C2)C[C@@H](C(N)=O)N(C(=O)c2cc([N+](=O)[O-])cc([N+](=O)[O-])c2C)C3)c1 (stereo not given in full)	ELG1 DNA repair inconclusive (no result: SMN2 splice up)
COc1ccccc1-c1nnc(SCC(=O)Nc2ccccc2F)o1	none (no result: NPC1 promoter act, ELG1 genotoxic, SMN2 splice up, Rab9 promoter act, ELG1 DNA repair)
CSc1nc2ncc(C#N)cn2n1	none
Cc1[nH]c2ccccc2c1C(=O)CSC(=S)N1CCOCC1	FLuc modulator 21.3µM, Rab9 promoter act inconclusive, ELG1 DNA repair inconclusive (no result: SMN2 splice up)
O=C(c1cc2c(s1)CCCC2)N1CCN(Cc2ccc3c(c2)OCO3)CC1	ELG1 DNA repair inconclusive

Screens as filed in PubChem.
